# Laboratory results from ChEMBL document CHEMBL1201862, “PubChem BioAssay data set” (2004).
# Among all 400,000 compounds or so, about 2,100 (0.53%) were called active. Inconclusive results (about 14%) are left out. No rule for the calls is given here. For the sample, actives were picked, then their nearest neighbours and some compounds at random.
# Biological target: Ataxin-2 (Homo sapiens) (UniProt Q99700)
# Experiment: qHTS for Inhibitors of ATXN expression.
# Format: functional
# Ataxin-2 (Homo sapiens), sequence (Q99700 whole entry): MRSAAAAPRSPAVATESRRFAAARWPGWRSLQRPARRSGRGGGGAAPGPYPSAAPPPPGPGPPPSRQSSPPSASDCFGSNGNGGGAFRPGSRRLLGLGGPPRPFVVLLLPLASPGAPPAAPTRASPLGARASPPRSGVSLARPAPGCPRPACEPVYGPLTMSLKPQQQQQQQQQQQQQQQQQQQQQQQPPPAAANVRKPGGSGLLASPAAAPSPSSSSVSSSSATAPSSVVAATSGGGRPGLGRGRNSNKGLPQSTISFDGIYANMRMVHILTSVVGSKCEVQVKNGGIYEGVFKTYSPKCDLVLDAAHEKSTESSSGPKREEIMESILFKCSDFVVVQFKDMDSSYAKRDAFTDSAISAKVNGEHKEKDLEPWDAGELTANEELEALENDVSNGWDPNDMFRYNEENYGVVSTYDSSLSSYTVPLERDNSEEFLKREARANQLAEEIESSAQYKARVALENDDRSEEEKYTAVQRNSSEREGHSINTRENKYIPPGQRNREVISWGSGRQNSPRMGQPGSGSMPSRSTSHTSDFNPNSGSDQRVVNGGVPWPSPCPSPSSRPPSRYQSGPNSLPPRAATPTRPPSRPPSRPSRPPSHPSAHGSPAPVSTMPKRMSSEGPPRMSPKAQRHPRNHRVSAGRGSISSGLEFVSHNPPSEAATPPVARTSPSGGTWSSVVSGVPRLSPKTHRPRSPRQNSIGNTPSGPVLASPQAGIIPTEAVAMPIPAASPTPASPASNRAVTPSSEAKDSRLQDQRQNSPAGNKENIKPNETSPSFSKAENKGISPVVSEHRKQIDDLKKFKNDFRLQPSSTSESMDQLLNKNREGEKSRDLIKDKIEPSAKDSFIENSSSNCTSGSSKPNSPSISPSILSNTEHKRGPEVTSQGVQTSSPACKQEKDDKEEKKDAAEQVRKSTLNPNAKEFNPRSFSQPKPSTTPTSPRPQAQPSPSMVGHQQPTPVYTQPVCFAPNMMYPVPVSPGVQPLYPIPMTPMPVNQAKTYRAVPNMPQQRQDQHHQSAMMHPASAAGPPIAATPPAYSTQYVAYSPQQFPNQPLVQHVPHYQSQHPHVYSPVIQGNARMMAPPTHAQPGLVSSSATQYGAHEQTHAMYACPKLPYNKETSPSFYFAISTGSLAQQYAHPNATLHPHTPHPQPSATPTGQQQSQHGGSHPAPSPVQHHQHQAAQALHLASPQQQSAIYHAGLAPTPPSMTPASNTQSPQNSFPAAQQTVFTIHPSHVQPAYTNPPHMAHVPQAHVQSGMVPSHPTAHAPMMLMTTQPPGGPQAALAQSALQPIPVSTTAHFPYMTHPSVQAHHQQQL
row,Compound,Potency
1,COCCNC(=O)c1c(N)n(-c2cccc(C)c2)c2nc3ccccc3nc12,inactive
2,O=c1oc2cc(O)ccc2cc1-c1nc2ccccc2o1,inactive
3,O=C1c2cccc3c(N4CCCCC4)ccc(c23)C(=O)N1c1cccc(O)c1,inactive
4,COc1ccc(N(Cc2cc(O)nc3ccccc23)C(=O)CCl)cc1,39.8 µM (active)
5,CCCOc1ccc(CN(CCC#N)C(=S)NC(=O)c2ccccc2)cc1,39.8 µM (active)
6,N=C1SC(c2ccccc2)C(=O)N1c1ncc(Cc2ccccc2Cl)s1 (stereo unspecified),12.6 µM (active)
7,N=C(NOC(=O)COc1ccc(Br)cc1Cl)c1ccncc1,inactive
8,O=C(O)c1cccc(CSc2nnc(-c3cccnc3)o2)c1,inactive
9,O=C(NCc1ccccc1)C(=O)NCC1OCCN1S(=O)(=O)c1ccc2c(c1)OCCO2 (stereo unspecified),inactive
10,Cc1ccc(CNC(=O)c2c(Nc3c(C)cccc3C)sc(C(=O)c3ccccc3)c2N)cc1,39.8 µM (active)
11,Nc1cccc2c1C(=O)N(CC(=O)NC13CC4CC(CC(C4)C1)C3)C2=O,inactive
12,CCN1C(=O)/C(=C2/Sc3ccccc3N2CC)S/C1=N\c1nc[nH]n1,inactive
13,O=C(/C=C/c1ccc(S(=O)(=O)N2CCOCC2)cc1)NCCCn1ccnc1,inactive
14,Cc1c(O)ccc2c(CC(=O)N[C@@H](Cc3ccc(O)cc3)C(=O)O)cc(=O)oc12,inactive
15,CCCn1nc(NC(=O)c2ccco2)c2cc3ccccc3nc21,inactive
16,Nc1c(C(=O)NCc2ccco2)c2nc3ccccc3nc2n1CCc1ccc(F)cc1,inactive
17,COc1ccc(CCNC(=O)COc2ccc(S(=O)(=O)NC3CCCCC3)cc2Cl)cc1,35.5 µM (active)
18,CCOC(=O)C[n+]1ccc2c([nH]c3ccccc32)c1C,inactive
19,O=C(OCCN1C(=O)c2cccc3c(N4CCOCC4)ccc(c23)C1=O)c1ccc(Cl)cc1Cl,inactive
20,CCCn1c(O)c(C(=O)NCCc2ccc(OC)cc2)c(=O)c2ccccc21,inactive
21,CCCCNc1c(-c2ccc(OC)c(SC3CCCCC3)c2)nc2cnccn12,inactive
22,Cc1ccc2[nH]c3ccccc3c(=O)c2c1,inactive
23,O=C(OCC(=O)N(c1ccccc1)C1CCCCC1)c1ccc(CO)cc1,inactive
24,COc1ccc2oc(=O)c(C(=O)N3CCN(C(=O)c4ccco4)CC3)cc2c1,inactive
25,COc1cccc(CNc2nc[nH]n2)c1OCc1ccccc1F,inactive
26,Cc1cc(C)nc(N(C#N)Cc2ccc(Cl)cc2)n1,inactive

row,Compound,Potency
1,COc1cccc(-c2sc3ccccc3c2-c2ccc(OCCN(C)C)cc2)c1,28.2 µM (active)
2,COc1c2ccccc2nc2ccccc12,inactive
3,COC(=O)c1ccc(NC(=O)CS(=O)(=O)c2ccccc2)cc1,inactive
4,C=CCSc1nc2ccccc2n2cnnc12,39.8 µM (active)
5,COc1ccc(N2C(=O)CC(Sc3nnc(-c4ccccc4F)n3C)C2=O)cc1 (stereo unspecified),39.8 µM (active)
6,COn1c(C)c(C)c2c3nonc3ccc21,inactive
7,CCCCN(C)CC(O)Cn1cc(/C=C/C(=O)c2ccc(OC)c(OC)c2)c2ccccc21 (stereo unspecified),inactive
8,CC(C)N1CCc2c(sc(NC(=O)c3cc4cc([N+](=O)[O-])ccc4s3)c2C(N)=O)C1,29.9 µM (active)
9,Cc1ccc(-n2c(=O)c(C#N)cc3c(=O)n4ccccc4nc32)cc1C,inactive
10,COC(=O)Cc1c(C)c2ccc3c(c2oc1=O)CN(Cc1ccc(Cl)cc1)CO3,inactive
11,NC(=S)NN=Cc1nccc2c(N)cccc12,8.91 µM (active)
12,Cc1cc(C)c2c(N)c(C(=O)NN3CC(=O)N(c4cccc(Cl)c4)CC3=O)sc2n1,inactive
13,O=C(CN(c1cccc(C(F)(F)F)c1)S(=O)(=O)c1ccc(Cl)c([N+](=O)[O-])c1)NCc1ccccc1Cl,39.8 µM (active)
14,O=C(Nc1nc2n(n1)C(c1ccc(F)cc1)C=C(c1ccccc1)N2)c1ccc(Cl)cc1 (stereo unspecified),inactive
15,Cc1sc(NC(=O)c2ccco2)nc1-c1ccc2c(c1)CC(C)N2C(=O)C1CC1 (stereo unspecified),28.2 µM (active)
16,CC(=O)O[C@@H]1C[C@H]2C(C)(C)C(=O)C=C[C@]2(C)[C@H]2CC[C@@]3(C)[C@H](c4ccoc4)OC(=O)[C@H]4O[C@]43[C@@]21C,31.6 µM (active)
17,C#CCOc1ccc(C2C3=C(CCCC3=O)N(CC(=O)O)C3=C2C(=O)CCC3)cc1Br,inactive
18,CCCOc1ccc(C2c3c(-c4ccccc4O)n[nH]c3C(=O)N2Cc2cccnc2)cc1 (stereo unspecified),35.5 µM (active)
19,O=C(Nc1ccc(F)cc1)c1ccc2nc(O)c(O)nc2c1,inactive
20,Clc1ccc2[nH]c3c(c2c1)CNCC3,inactive
21,CCCn1nc(NC(=O)CC)c2cc3cccc(C)c3nc21,inactive
22,CCCSc1ccc(-c2nn(-c3ccccc3)cc2/C=C(/C#N)C(=O)NCCCOC)cc1,inactive
23,CC[C@]12c3[nH]c4ccc(Cl)cc4c3CCN1C(=O)[C@@H](CC(=O)NCCC1=CCCCC1)C[C@@H]2C(=O)N1CCN(C(=O)c2ccco2)CC1,25.1 µM (active)
24,Cc1csc(NC(=O)c2sc3nc(-c4cccs4)ccc3c2N)n1,inactive
25,O=C(NN=Cc1cc([N+](=O)[O-])ccc1O)c1cccc2ccccc12,33.6 µM (active)
26,CCc1ccc(OCC(O)CN2CCC(CN3C(=O)c4cccc5cccc(c45)C3=O)CC2)cc1 (stereo unspecified),39.8 µM (active)

row,Compound,Potency
1,C[C@H](O)[C@@H]1CN2CCc3c([nH]c4ccccc34)[C@@H]2C[C@@H]1N(C)C(=O)OCc1ccccc1,inactive
2,O=C(O)c1ccc(COc2ccc3ccccc3c2/C=C2/NC(=O)N(Cc3ccc(F)cc3)C2=O)cc1,inactive
3,Brc1ccccc1C1CC(c2ccccc2)=Nc2ccccc2N1 (stereo unspecified),inactive
4,COc1ccccc1CNC(=O)CCC1N=C2c3ccccc3N=C(SCc3ccc(C)cc3C)N2C1=O (stereo unspecified),17.8 µM (active)
5,O=C1OCCN1C(=O)[C@H]1[C@H](c2ccccc2)C(c2cccc(Cl)c2)=NN1c1ccccc1,inactive
6,Cc1c(CCC(=O)NCCCN2CCCC2=O)c(=O)oc2c(C)c(O)ccc12,inactive
7,CCN(CC)c1ccc(/C=C/c2ccc3ccc(OC)cc3[n+]2CC)cc1,2.82 µM (active)
8,O=C(OC1C2CCC1C1CN(CCc3ccccc3)CC12)c1ccccc1 (stereo unspecified),31.6 µM (active)
9,CS(=O)(=O)Nc1nc2n(n1)C(c1ccccc1)C=C(c1ccc(Br)cc1)N2 (stereo unspecified),inactive
10,COc1cccc(CN(C)C(=O)c2cc(S(=O)(=O)N3CCCC3)ccc2C)c1OC,inactive
11,C=CCc1cc(Cl)ccc1OCCCNC(C)C,inactive
12,COC(=O)[C@@]1(Cc2ccc(F)cc2)[C@H]2c3cc(C(=O)N4CCCC4)n(CC4CC4)c3C[C@H]2CN1C(=O)c1ccccc1,39.8 µM (active)
13,CC(C)(C)c1cc2ncnc(N3CCCCC3)c2s1,inactive
14,FC(F)(F)c1cnc(NNC(=S)Nc2ccccc2)c(Cl)c1,inactive
15,COc1ccccc1CNc1ccc(Br)cn1,inactive
16,CCOC(=O)C1=C(C)c2ccccc2N(C(=O)OC)C1(C)C(=O)OCC (stereo unspecified),35.5 µM (active)
17,c1ccc(-c2cn3nc4c(nc3n2)CCCC4)cc1,inactive
18,COc1cccc2[nH]c(C(=O)NCCCN3CCCC3=O)cc12,inactive
19,COc1ccc(-c2csc(/C(C#N)=C/Nc3cc4oc5ccccc5c4cc3OC)n2)cc1,inactive
20,C[C@@H]1CCCCO[C@@H](CN(C)CC2CCCCC2)[C@@H](C)CN([C@H](C)CO)C(=O)c2cc(NS(=O)(=O)c3ccc(Cl)cc3)ccc2O1,31.6 µM (active)
21,CCN(CC)c1cc(C)c2cc(NC(=O)c3cccc(F)c3)ccc2n1,39.8 µM (active)
22,CC1(C)CC(NC(=O)c2sc3cc(Cl)ccc3c2Cl)CC(C)(C)N1,inactive
23,CCN1CN=C(S)N(c2ccccc2C)C1,inactive
24,COc1ccc(C2CC(c3cccc(F)c3)=NN2c2ccc(S(N)(=O)=O)cc2)cc1 (stereo unspecified),inactive
25,CCOC(=O)Cc1c(C)c2c(O)cc(O)cc2oc1=O,inactive
26,Cc1cc(=O)oc2cc(OC(=O)c3ccco3)ccc12,inactive

row,Compound,Potency
1,COc1ccc(-c2cc(-c3nnc(COC(=O)c4ccncc4)o3)c3ccccc3n2)cc1OC,inactive
2,CCCCCCOc1ccc(/C=c2\s/c(=C(/C#N)C(=O)NCc3ccco3)n(-c3ccccc3)c2=O)cc1,inactive
3,Cc1ccnc(N2C(=O)c3cccc4c([N+](=O)[O-])ccc(c34)C2=O)c1,inactive
4,Nc1ccc(/C=C/C(=O)c2cccs2)cc1,inactive
5,CCOC(=O)/C=C/C(=O)Nc1ccc(S(=O)(=O)Nc2nccs2)cc1,inactive
6,NNC(=O)c1cc2c(ccc3ccccc32)o1,inactive
7,C#Cc1cccc(Nc2nc(NC(C)C)nc3ccsc23)c1,28.2 µM (active)
8,COc1ccc2c(c1)C(=NNc1ccc(C(=O)O)cc1)c1cc(OC)ccc1-2,22.4 µM (active)
9,COc1cc(OC)c(OC)cc1C=Cc1ccc2ccccc2n1,inactive
10,N#CCC(=O)Nc1ccc(C(=O)NNC(=O)c2ccccc2-n2cccc2)cc1,inactive
11,CCCOc1ccc(C2C(C(=O)OC)=CN(CCOC)C=C2C(=O)OC)cc1,inactive
12,COc1ccc(Nc2nc(N)c([N+](=O)[O-])c(NC3CCCCC3)n2)cc1,31.6 µM (active)
13,Cc1nc(N2N=C(c3ccc(Cl)cc3)CC2c2ccco2)sc1C(=O)N(C)C (stereo unspecified),inactive
14,COc1cc(N=Nc2cccc(S(N)(=O)=O)c2)c2ccccc2c1N,35.5 µM (active)
15,COCCCn1/c(=N/C(=O)c2ccncc2)c(C#N)cc2c(=O)n3cccc(C)c3nc21,inactive
16,CCOC(=O)c1c(N=C(S)N2CCOCC2)sc(C)c1C,inactive
17,O=C(Nc1ccc(N2CCN(C(=O)c3ccco3)CC2)cc1)c1cc(Br)ccc1Cl,35.5 µM (active)
18,Cc1cccc(Cl)c1OCCCn1ccnc1,inactive
19,N#Cc1ccc(/C=C\c2[nH]ccc3c4ccccc4nc2-3)cc1,inactive
20,COc1ccc(C(=O)Nc2ccc3ccccc3c2)c(OC)c1,inactive
21,COc1ccc(/C=N/OCC(=O)N=Nc2c(O)[nH]c3ccc(Br)cc23)cc1,inactive
22,CN1CCC[C@H]1CCNc1ccc2c(=O)c3ccccc3n(C)c2c1,inactive
23,Cc1cc(-n2cnc(-c3cn(C)nc3C)n2)no1,inactive
